# From PubChem BioAssay (Tox21)
# Results filed as inconclusive are left out. A call without a number means that no potency is given here. Calls of active or inactive are those of the source. The call rests on the fitted dose curve.
# Assay: qHTS assay to identify small molecule antagonists of the estrogen receptor alpha (ER-alpha) signaling pathway using the BG1 cell line (AID 743080);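 further: BG1 cells stimulated with 17beta-estradiol alongside compound; nearly all actives have a fitted effect of over 25% in size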
# Conditions: BG1Luc4E2 ERE-luciferase antagonist mode, luminescence; series mostly up to 70.3 µM
# From the text: National Center for Advancing Translational Sciences [NCATS]
# NIH Chemical Genomics Center [NCGC]
# U.S. Environmental Protection Agency [EPA]
# National Institutes of Environmental Health Sciences [NIEHS]
# National Toxicology Program [NTP]
# U.S. Food and Drug Administration [FDA]
# Estrogen receptor (ER), a nuclear hormone receptor, plays an important role in development, metabolic homeostasis and reproduction. Endocrine disrupting chemicals (EDCs) and their interactions with steroid hormone receptors like ER causes disruption of normal endocrine function. Therefore, it is important to understand the effect of environmental chemicals on the ER signaling pathway. To identify ER antagonists, BG1-Luc-4E2 cell line (provided by Dr. Michael Denison from University of California) has been used to screen the Tox21 10K compound library. BG1Luc4E2 cell line endogenously expresses full-length ER-alpha and is stably transfected with a plasmid containing four estrogen responsive elements (ERE) upstream of a luciferase reporter gene.
# Tox21 Assay Protocol Summary:
# BG1-Luc-4E2 cells were cultured in phenol red free assay medium containing 10% charcoal stripped FBS for 5 days before the assay was performed. The cells were dispensed at 4,000 cells/4 uL of assay medium per well into white wall/solid-bottom 1536-well plates using a Multidrop Combi (ThermoFisher Scientific, Waltham, MA) dispenser. The assay plates were incubated at a 37C and 5% CO2 for 24 h, and then 23 nL of compounds dissolved in DMSO, positive controls or DMSO only was transferred to the assay plate using a Pintool station (Kalypsys, San Diego, CA), followed by addition of 1 uL of 17beta-estradiol in assay medium using a Flying Reagent Dispenser (Aurora Discovery, San Diego, CA). After the plates were incubated at 37 C and 5% CO2 for 21.5 h, 1 uL of CellTiter-Fluor reagent (Promega, Madison, WI) of measuring cytotoxicity was added using Flying Reagent Dispenser (FRD) to each well. The assay plates were incubated at 37 C and 5% CO2 for additional 30 min and the fluorescence intensity was quantified by a ViewLux plate reader (PerkinElmer, Shelton, CT). For measuring luciferase reporter gene activity, 4 uL of ONE-Glo reagent (Promega) was added to each plate using an FRD and luminescence was quantified by a ViewLux plate reader after 30 min incubation at room temperature.
row,SMILES,Potency
1,COc1ccc2cc1Oc1cc3c(cc1OC)CC[N+](C)(C)[C@H]3Cc1ccc(cc1)Oc1c(OC)c(OC)cc3c1[C@@H](C2)[N+](C)(C)CC3,inactive
2,CCCCS(=O)(=O)N[C@@H](Cc1ccc(OCCCCC2CCNCC2)cc1)C(=O)O,inactive
3,CN1C(C)(C)CC(O)CC1(C)C,inactive
4,COCCOC[C@H](CC1(C(=O)NC2CCC(C(=O)O)CC2)CCCC1)C(=O)Oc1ccc2c(c1)CCC2 (stereo not given in full),inactive
5,CC(N)C12CC3CC(CC(C3)C1)C2 (stereo not given),inactive
6,O=S(=O)(O)c1cc(O)c(O)c(S(=O)(=O)O)c1,inactive
7,CC(=O)c1cnccn1,inactive
8,CC1=CC(=O)[C@H]2C[C@@H]1C2(C)C,inactive
9,CN1CCC(=C2c3ccccc3CCc3cccnc32)CC1,inactive
10,CCCCOCCOC(=O)COc1cc(Cl)c(Cl)cc1Cl,inactive
11,CCNS(=O)(=O)c1ccc(C)cc1,inactive
12,CC1=NN(c2cc(S(=O)(=O)O)ccc2Cl)C(=O)C1N=Nc1ccccc1 (stereo not given),inactive
13,C=CCCC(=O)O,inactive
14,CCCCc1ccc2c(n1)[C@@H](c1ccc(OC)cc1C[C@H](C)C(=O)O)[C@H](C(=O)O)[C@H]2c1ccc2c(c1)OCO2,inactive
15,COc1cc(-c2ccc(=O)[nH]n2)ccc1OC(F)F,inactive
16,CCCCCCCC1CCCC1=O (stereo not given),inactive
17,CO/N=C(\C(=O)N[C@@H]1C(=O)N2C(C(=O)O)=C(CSc3nc(=O)c(O)nn3C)CS[C@H]12)c1csc(N)n1,inactive
18,CCCO[Si](OCCC)(OCCC)OCCC,inactive
19,O=C(CO)[C@@H](O)[C@H](O)[C@H](O)CO,inactive
20,O=C(O)Cc1csc(-c2ccc(Cl)cc2)n1,inactive

row,SMILES,Potency
1,Clc1cc(Cl)cc(Cl)c1,inactive
2,CC(C)c1ccc2ncccc2c1,inactive
3,O=C(O)c1cn(C2CC2)c2cc(N3CCNCC3)c(F)cc2c1=O,inactive
4,C=CCOCC(O)CO (stereo not given),inactive
5,CCC(C(=O)NC(=O)NC(C)=O)c1ccccc1 (stereo not given),inactive
6,CC(C)(CCC(=O)O)C(=O)O,inactive
7,N[C@H](C(=O)O)[C@@H](O)c1ccc(O)c(O)c1,inactive
8,CN1[C@@H]2CC[C@H]1CC(OC(=O)C(O)c1ccccc1)C2 (stereo not given in full),inactive
9,C[N+]1(C)[C@@H]2CC(OC(=O)[C@H](CO)c3ccccc3)C[C@H]1[C@@H]1O[C@@H]12 (stereo not given in full),inactive
10,CC1CCC(CO)CC1 (stereo not given),inactive
11,CC1=CCC(O)(C(C)C)CC1 (stereo not given),inactive
12,CCCCCCCCCCOc1cc2c(=O)c(C(=O)OCC)c[nH]c2cc1OCC,inactive
13,COc1ccnc(CS(=O)c2nc3cc(OC(F)F)ccc3[nH]2)c1OC (stereo not given),inactive
14,CC(C)(C)C(=O)Oc1ccc(S(=O)(=O)Nc2ccccc2C(=O)NCC(=O)O)cc1,inactive
15,C=CC(C)(CCC=C(C)C)OC(=O)CC (stereo not given),inactive
16,Nc1ccn([C@@H]2O[C@H](CO)[C@@H](O)C2O)c(=O)n1 (stereo not given in full),inactive
17,c1ccc(Cc2ccccc2)cc1,inactive
18,CC(=O)C1CCCCC1=O (stereo not given),inactive
19,C[C@H]1C[C@H]2[C@@H]3CCC4=CC(=O)C=C[C@]4(C)[C@H]3C(=O)C[C@]2(C)[C@@]1(O)C(=O)CO,inactive
20,[O-][n+]1cccc(CO)c1,inactive
